Results reported in ChEMBL document CHEMBL3988442, “University of Dundee, Small-Polar-MMV Screening Library” (2021).
For some of these results: Measured potencies and affinities stand elsewhere.

Tests used:
Parameters in all cases: scale not given: direction of the effect not stated beside the values
[1] = target: Protein translocase subunit SecA (Escherichia coli (strain K12)) (UniProt P10408); test: Assay to Identify E. coli SecA ATPase Inhibitors; format: functional; details: 30 µM
[2] = target: T1, Ubiquitin-activating enzyme e1, putative (Leishmania donovani (strain BPK282A1)) (UniProt E9BSI1); test: Leishmania donovani Ubiquitin Activating Enzyme (LdE1); format: functional; details: 30 µM
T1 sequence (whole entry): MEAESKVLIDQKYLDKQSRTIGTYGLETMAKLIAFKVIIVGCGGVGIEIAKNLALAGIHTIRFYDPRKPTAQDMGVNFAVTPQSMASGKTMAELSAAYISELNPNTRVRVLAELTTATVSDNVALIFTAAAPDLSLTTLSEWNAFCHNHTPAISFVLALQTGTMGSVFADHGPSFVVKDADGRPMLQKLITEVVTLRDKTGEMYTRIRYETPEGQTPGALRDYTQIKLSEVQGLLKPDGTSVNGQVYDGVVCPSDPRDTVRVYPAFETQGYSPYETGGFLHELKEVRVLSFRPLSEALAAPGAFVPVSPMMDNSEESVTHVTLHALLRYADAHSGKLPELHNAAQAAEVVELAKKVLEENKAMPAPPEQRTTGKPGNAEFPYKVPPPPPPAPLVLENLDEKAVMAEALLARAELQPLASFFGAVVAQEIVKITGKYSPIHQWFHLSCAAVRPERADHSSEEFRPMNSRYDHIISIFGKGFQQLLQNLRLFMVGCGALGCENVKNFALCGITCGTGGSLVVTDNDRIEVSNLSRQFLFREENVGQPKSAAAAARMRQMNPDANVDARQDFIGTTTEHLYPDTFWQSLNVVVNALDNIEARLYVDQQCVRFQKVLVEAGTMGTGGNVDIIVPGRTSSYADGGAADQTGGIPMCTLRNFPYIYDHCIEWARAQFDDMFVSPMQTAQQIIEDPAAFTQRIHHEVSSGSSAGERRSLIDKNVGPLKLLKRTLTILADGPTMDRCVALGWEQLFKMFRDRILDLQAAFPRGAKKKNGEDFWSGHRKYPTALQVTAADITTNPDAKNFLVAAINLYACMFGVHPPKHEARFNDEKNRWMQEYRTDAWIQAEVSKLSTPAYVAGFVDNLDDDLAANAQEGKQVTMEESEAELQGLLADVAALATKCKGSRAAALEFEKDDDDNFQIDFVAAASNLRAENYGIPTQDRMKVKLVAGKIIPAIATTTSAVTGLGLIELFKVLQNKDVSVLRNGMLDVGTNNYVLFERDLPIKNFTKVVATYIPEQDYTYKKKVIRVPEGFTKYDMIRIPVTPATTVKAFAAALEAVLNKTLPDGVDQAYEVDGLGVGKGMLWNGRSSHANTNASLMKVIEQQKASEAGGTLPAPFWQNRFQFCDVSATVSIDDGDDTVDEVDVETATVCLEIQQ

[3] = target: AMP-activated protein kinase, AMPK (Homo sapiens) (UniProt P54646+O43741+P54619+Q9UGJ0+Q9Y478+Q13131+Q9UGI9); test: AMP-dependent Kinase enzyme assay. An in vitro enzyme assay that detects ADP turnover that is directly proportional to AMPK activity. This uses naive AMPK that is activated during the assay with MK-8722; format: functional; details: 30 µM
[4] = target: Sialic acid-binding Ig-like lectin 9 (Homo sapiens) (UniProt Q9Y336); test: Hs-Siglec9 ALPHAscreen SOP 20170721; details: 10 µM
Sialic acid-binding Ig-like lectin 9 (Homo sapiens), sequence (Q9Y336 whole entry): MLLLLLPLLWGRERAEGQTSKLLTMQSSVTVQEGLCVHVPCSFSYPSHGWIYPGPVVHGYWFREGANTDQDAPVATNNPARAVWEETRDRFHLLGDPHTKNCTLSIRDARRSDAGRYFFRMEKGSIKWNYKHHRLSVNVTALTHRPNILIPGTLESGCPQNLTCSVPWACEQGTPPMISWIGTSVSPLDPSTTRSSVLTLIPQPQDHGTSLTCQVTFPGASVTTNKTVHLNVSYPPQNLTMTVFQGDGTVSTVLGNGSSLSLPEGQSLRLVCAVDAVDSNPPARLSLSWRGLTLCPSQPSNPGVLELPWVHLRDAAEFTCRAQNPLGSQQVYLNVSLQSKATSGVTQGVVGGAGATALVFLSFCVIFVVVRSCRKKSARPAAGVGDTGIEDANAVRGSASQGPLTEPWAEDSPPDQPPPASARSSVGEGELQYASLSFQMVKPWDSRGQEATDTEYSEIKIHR

Trypanosoma cruzi = test: Trypanosoma cruzi phosphomannomutase and mannose-1-phosphate guanylyltransferase assay; format: functional; details: 10 µM
[5] = target: T2, Arginase-2, mitochondrial (Homo sapiens) (UniProt P78540); test: in vitro enzyme assay to detect the production of urea directly proportional to the activity of Arginase II; format: functional; details: 33.3 µM; note: in the data most compounds retested in dose-response had high values
T2 sequence (whole entry): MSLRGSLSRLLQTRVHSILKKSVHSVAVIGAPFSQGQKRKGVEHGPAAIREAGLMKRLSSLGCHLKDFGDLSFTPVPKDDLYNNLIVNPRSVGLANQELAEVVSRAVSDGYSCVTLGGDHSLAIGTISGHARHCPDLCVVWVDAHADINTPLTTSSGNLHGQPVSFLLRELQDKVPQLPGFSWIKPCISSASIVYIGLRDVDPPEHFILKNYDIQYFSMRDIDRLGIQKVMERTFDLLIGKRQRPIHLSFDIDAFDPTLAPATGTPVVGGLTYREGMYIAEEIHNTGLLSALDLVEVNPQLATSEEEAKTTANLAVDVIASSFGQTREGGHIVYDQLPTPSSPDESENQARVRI

[6] = target: T3, Proteasome subunit beta (Trypanosoma cruzi) (UniProt O96673); test: Trypanosoma cruzi proteasome chymotrypsin-like activity (TcProtChymo) assay.; note: in the data most compounds retested in dose-response had high values; format: functional; details: 9.37 µM
T3 sequence (whole entry): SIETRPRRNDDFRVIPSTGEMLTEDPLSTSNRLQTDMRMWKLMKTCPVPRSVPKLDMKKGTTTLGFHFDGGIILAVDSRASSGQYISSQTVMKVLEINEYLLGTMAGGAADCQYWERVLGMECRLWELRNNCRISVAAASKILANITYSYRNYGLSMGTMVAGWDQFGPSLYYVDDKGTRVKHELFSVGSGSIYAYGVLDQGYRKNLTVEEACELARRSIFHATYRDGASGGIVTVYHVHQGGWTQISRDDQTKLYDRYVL

Homo sapiens = species: Homo sapiens; test: To identify inhibition of the IFN signalling (Jak-Stat) pathway via expression of an eGFP reporter gene under the control of an IFN-stimulated response element (ISRE) containing MxA promoter.; format: functional; details: 30 µM
[7] = target: T4, Tyrosyl-tRNA synthetase, putative (Trypanosoma cruzi (strain CL Brener)) (UniProt Q4DSP6); test: Trypanosoma cruzi tyrosyl tRNA synthetase (TcYRS) _High Tyrosine SOP; format: functional; details: 30 µM; note: in the data most compounds retested in dose-response had high values
T4 sequence (whole entry): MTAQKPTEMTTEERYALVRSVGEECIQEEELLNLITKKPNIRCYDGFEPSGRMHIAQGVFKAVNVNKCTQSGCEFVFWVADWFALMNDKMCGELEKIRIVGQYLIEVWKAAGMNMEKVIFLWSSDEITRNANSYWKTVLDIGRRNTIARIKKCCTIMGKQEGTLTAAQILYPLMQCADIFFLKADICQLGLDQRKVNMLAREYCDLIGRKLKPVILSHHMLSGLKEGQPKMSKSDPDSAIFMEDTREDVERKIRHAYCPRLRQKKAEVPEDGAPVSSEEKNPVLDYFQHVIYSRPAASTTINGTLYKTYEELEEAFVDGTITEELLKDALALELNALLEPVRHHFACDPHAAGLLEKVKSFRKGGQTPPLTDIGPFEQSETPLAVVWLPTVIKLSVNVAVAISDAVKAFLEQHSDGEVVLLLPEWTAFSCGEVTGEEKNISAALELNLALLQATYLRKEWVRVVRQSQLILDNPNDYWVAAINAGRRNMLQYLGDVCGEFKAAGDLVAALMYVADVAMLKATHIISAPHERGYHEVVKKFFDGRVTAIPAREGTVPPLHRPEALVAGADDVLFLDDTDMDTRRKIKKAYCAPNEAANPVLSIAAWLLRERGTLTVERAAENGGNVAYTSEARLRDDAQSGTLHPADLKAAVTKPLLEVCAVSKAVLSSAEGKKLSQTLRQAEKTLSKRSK

[8] = target: T4, Tyrosyl-tRNA synthetase, putative (Trypanosoma cruzi (strain CL Brener)); test: Trypanosoma cruzi tyrosyl tRNA synthetase (TcYRS) SOP; format: functional; details: 30 µM
[9] = target: Chromo domain-containing protein 1 (Saccharomyces cerevisiae (strain ATCC 204508 / S288c) (Baker's yeast)) (UniProt P32657); test: ScCHD-1 Enzyme Inhibition Assay; format: functional; details: 30 µM; note: in the data most compounds retested in dose-response had high values
Chromo domain-containing protein 1 (Saccharomyces cerevisiae (strain ATCC 204508 / S288c) (Baker's yeast)), sequence (P32657 whole entry, the tested form may be a part): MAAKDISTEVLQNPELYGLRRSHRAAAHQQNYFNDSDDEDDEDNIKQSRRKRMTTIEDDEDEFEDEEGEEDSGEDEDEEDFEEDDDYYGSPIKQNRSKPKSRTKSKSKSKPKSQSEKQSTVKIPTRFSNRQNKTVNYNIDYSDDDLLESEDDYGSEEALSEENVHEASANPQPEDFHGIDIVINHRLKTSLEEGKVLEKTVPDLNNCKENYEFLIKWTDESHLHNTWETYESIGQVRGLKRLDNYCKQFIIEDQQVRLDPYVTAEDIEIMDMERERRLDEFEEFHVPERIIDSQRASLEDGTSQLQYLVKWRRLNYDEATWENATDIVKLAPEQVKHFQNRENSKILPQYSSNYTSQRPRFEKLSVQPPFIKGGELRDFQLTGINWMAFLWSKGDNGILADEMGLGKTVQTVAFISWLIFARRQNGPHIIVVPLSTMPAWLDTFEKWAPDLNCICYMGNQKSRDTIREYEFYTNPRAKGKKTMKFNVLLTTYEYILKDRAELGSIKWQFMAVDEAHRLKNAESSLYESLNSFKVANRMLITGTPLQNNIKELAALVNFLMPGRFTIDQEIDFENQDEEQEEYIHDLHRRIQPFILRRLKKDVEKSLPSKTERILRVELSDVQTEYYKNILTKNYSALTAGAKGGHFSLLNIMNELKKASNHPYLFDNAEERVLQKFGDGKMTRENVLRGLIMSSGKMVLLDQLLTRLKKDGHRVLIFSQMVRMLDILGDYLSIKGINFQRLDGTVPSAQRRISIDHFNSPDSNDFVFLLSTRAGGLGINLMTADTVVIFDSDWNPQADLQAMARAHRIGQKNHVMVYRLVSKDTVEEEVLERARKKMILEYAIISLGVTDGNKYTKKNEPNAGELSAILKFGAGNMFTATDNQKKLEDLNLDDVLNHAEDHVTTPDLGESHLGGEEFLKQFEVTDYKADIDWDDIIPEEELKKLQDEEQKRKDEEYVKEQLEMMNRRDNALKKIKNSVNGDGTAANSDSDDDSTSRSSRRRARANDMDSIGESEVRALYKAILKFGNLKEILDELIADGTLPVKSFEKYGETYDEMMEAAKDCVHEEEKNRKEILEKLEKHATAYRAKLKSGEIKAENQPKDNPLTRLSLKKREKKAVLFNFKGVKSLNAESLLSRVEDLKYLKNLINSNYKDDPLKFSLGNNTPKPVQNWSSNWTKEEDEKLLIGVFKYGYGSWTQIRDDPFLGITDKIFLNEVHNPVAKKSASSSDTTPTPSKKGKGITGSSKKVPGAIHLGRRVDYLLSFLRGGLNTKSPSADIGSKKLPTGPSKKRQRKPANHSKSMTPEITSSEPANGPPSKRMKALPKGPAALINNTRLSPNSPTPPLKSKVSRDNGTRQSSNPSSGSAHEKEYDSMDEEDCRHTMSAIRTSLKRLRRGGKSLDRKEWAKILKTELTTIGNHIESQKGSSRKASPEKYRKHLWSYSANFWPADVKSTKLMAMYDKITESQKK

Protein translocase subunit SecA (Escherichia coli (strain K12)), sequence (P10408 whole entry): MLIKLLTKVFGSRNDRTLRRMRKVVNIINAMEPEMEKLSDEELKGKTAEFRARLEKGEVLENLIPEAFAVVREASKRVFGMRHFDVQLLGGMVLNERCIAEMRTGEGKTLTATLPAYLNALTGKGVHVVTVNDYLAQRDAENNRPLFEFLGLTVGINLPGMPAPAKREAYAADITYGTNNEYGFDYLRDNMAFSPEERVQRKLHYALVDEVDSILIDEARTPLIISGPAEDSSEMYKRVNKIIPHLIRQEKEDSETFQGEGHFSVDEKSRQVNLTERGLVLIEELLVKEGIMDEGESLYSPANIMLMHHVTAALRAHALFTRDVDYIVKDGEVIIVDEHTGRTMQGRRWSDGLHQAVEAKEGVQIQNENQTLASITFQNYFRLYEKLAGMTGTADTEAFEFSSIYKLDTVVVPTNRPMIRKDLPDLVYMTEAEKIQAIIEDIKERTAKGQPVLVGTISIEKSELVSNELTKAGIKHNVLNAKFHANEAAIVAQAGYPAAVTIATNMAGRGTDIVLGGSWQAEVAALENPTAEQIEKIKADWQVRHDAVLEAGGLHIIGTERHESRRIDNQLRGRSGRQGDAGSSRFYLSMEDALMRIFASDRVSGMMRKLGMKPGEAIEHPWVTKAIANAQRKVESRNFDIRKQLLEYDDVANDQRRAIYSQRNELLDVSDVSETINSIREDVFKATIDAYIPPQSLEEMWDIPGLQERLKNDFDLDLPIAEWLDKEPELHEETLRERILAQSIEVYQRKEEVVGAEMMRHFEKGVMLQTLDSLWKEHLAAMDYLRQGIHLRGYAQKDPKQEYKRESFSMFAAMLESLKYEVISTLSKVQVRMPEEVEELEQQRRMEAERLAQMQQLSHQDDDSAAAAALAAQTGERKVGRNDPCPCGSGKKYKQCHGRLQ

| SMILES | Percent Effect [1] | Percent Effect [2] | Percent Effect [3] | Percent Effect [4] | Percent Effect (Trypanosoma cruzi) | Percent Effect [5] | Percent Effect [6] | Percent Effect (Homo sapiens) | Percent Effect [7] | Percent Effect [8] | Percent Effect [9] |
| --- | --- | --- | --- | --- | --- | --- | --- | --- | --- | --- | --- |
| O=C(O)c1coc(COc2cccc(F)c2)n1 | -5.01% | 16.2% | -4.57% | 33.9% | 5.77% | 19.6% | 18.4% | -3.93% | 5.38% | 16.1% | -12.4% |
| COc1cccc(COCC(=O)N2CCCC(n3ccnc3)C2)c1 (stereo not given) | -4.67% | 18.9% | 21.3% | -4.82% | -6.13% | 0.802% | 3.06% | 10.7% | 6.4% | 11.1% | -5.14% |
| CC(C)OCCCN1CCCC(c2nc3ccccc3n2C(C)C)C1 (stereo not given) | -2.17% | 13.5% | -7.28% | -1.96% | 3.32% | 32.9% | 15% | 22.4% | 9.9% | 13.4% | 6.88% |
| O=C(NCCc1ccsc1)Nc1cccnc1N1CCCC1 | -3.39% | 26.3% | -28.7% | 0.502% | 3.64% | -2.88% | 11.2% | -10.3% | 8.37% | 35.8% | -9.48% |
| COc1ccc(OC)c(C(O)CN2CC(n3cccn3)C2)c1 (stereo not given) | -3.82% | -10.5% | 2.67% | 6.6% | 9.02% | 4.98% | 9.52% | -12.8% | 6.37% | 9.76% | -8.21% |
| CCNC(c1cccnc1)c1ccc(F)c(F)c1 (stereo not given) | -1.6% | -1.27% | 6.62% | 2.25% | -0.923% | 4.09% | 5.66% | 5.14% | 1.04% | -5.06% | -14.2% |
| O=C(c1ccsc1)N1CC[C@H]2C[C@@H](c3nnc(C4CC4)o3)O[C@@H]2C1 | -1.93% | 7.79% | 1.35% | -4.04% | -1.08% | 12.3% | 19.5% | -4.29% | 2.12% | 11.5% | -7.52% |
| O=C(NCc1ccc(-n2cncn2)nc1)c1ccoc1 | -8.93% | 0% | -18.3% | 31.6% | 11.6% | -10.4% | 0.901% | 3.65% | 4.43% | 18.5% | -15.1% |
| O=C(NCCN1CCCc2ccccc21)c1scnc1Cl | -4.96% | 2.63% | 0.379% | -2.42% | 2.52% | -0.719% | 2.96% | -9.38% | 7.39% | 1.24% | 3.5% |
| O=C(Nc1nccs1)N(CCO)Cc1ccsc1 | -1.95% | 13.2% | -2.9% | -1.76% | 5.08% | -2.3% | 11.5% | -0.668% | 8.33% | 29.3% | -13.6% |
| c1nc2c(c(C3CC3)n1)CCN(Cc1ccc3c(c1)OCO3)CC2 | -2.79% | -5.48% | 3.53% | 13.7% | 4.37% | -0.399% | 7.45% | 8.17% | 6.25% | 1.24% | -2.36% |
| CNC(=O)CCCNCc1c(C(C)C)nn(C)c1N(C)C | -1.38% | 0% | -11.4% | -8.3% | -2.15% | 2.52% | 0.761% | -13.6% | -2.46% | -1.24% | 5.41% |
| CC(C)c1cc(NCC(O)CO)n2nccc2n1 (stereo not given) | -2.58% | 8.11% | 0.503% | 25.3% | 3.48% | 11.9% | 19.3% | 9% | 1.59% | 12.2% | -9.93% |
| O=C(Nc1cn[nH]c1)c1ccc(O)nc1 | -0.619% | 13.2% | 4.46% | 12.7% | 2.82% | -0.766% | 5.68% | 1.45% | 8.33% | 21.9% | -8.54% |
| CS(=O)(=O)NC[C@@H]1OC[C@H]2CN(C(=O)c3ccc[nH]3)CC[C@H]21 | -1.96% | -187% | 4.44% | 3.67% | -18.5% | -44.3% | 10.6% | -0.978% | -265% | -628% | -2.84% |
| CN(C)CC(=O)N1CCOC2(CCCN(c3ncccc3F)C2)C1 (stereo not given) | -5.7% | 8.11% | 1.61% | 5.4% | 0% | 1.25% | 4.48% | 8.63% | 7.92% | 13.4% | -5.27% |
| COc1ccccc1C(=O)NC(CC(=O)O)c1cccs1 (stereo not given) | -3.27% | 13.9% | 0.385% | 5.67% | -1.33% | 2.8% | 20.2% | -5.53% | 5.21% | 12.7% | -19.2% |
| Cc1ccc(CNC(=O)NCc2csc(C)n2)cn1 | -2.07% | 17.7% | -8.56% | -3.48% | -3.31% | 8.37% | -1.56% | 0.522% | 5.42% | 16.5% | -6.06% |
| CCN1CC(C(=O)N2CCC(Oc3ccccc3Cl)CC2)CC1=O (stereo not given) | -1.39% | 2.74% | 6.94% | -1.45% | -11.5% | -4.39% | 16.7% | 42.2% | 3.12% | -30.9% | -5.81% |
| O=C(COc1coc(CN2CCOCC2)cc1=O)c1ccc(Cl)cc1 | -3.55% | 2.63% | 5.88% | 11% | -2.04% | -11.8% | 12% | 20.8% | -1.06% | 0% | -0.42% |
